Shown are actives, neighbours in structure and some others; about 0.81% of the full set was active somewhere.
TRHR enhancer – TRH receptor (human) allosteric enhancement | P34981 | TRHR cells, fluo-8 calcium fluorescence, EC20 TRH enhancement | enhancement, % at 2 µM | 0.66% of 360,000 active | AID 493056; in the data active = enhancement above about 30%; note: 0% is about no effect
Target sequence (P34981 whole entry, looked up): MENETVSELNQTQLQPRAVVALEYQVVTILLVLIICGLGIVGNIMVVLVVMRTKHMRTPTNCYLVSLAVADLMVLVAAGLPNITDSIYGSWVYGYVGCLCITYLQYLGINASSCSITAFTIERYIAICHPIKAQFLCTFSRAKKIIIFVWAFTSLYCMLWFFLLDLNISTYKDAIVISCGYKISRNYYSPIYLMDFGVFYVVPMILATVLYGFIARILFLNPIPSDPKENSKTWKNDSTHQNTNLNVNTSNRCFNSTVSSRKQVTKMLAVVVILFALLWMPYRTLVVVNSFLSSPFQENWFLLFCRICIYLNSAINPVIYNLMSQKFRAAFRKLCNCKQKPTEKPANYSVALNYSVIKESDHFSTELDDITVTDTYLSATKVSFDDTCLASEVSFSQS
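Enhancer read-out: after compound pinning and an initial kinetic agonist-mode read, an EC20 of TRH (10 nM final) was injected and fluo-8 calcium signal (Ex 480/Em 530) followed at 1 s/cycle for 100 cycles in TRHR-expressing cells.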
TSG101-PTAP inh – blocks PTAP/TSG101 interaction to inhibit HIV-1 budding. Fluorescence polarization, FITC-PTAP peptide / Tsg101 binding. AID 493005. Q99816. 340,000 tested, under 10 active. Potency, µM (titrated, usually from 115 µM), inactives show at the highest dose activity change, negative = inhibition, usual class: inhibitors; active = well fitted inhibition curve with a large enough effect in the main read-out, with a control signal flat, not every such curve was filed as active; inconclusive = small, poorly fitted or top-dose-only effect, or effect the other way, or a change in a side signal; inactive = no such curve, though single readings can be large or run the other way; note: potency is the fitted concentration of half-maximal effect; % of control where 0% means no effect
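Fluorescence anisotropy tracks displacement of a FITC-tagged PTAP peptide (50 nM) from the Tsg101 binding domain (10 uM), following a 20 min room-temperature incubation at pH 7.5.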
TRPML1 blocker – inhibitors of human TRPML1 channel. 0.02% of 390,000 active. TRPML1-inducible cells, Ca2+ dye fluorescence, FDSS; hits give low values; inhibition of EC80 agonist-evoked calcium signal. activity change, negative = inhibition, % (concentration not given with the values). Q9GZU1; in the data active = activity change below about -50%; inconclusive = between about -30% and that limit;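 note: stimulus is agonist 54-4 at its EC80 concentration; % is set by controls: 0 for no effect and ±100 for the full control effect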
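Tet-induced TRPML1-DL cells loaded with Ca8 no-wash calcium dye were read kinetically on FDSS. Compound addition was followed by EC80 agonist 54-4 (4 uM final); inhibition was read over 110 s.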
TRHR agonist – agonists of human TRH receptor | P34981 | TRHR cells, calcium flux fluo-8, FDSS agonist mode | activation, % at 2 µM | 0.18% of 360,000 active; in the data active = activation above about 30%; note: 0% is about no effect
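Fluo-8-loaded TRHR cells; 10 s baseline, compound added, kinetic Ca2+ fluorescence read 1/s, agonist mode.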
TRPML1 ag – activates the human TRPML1 channel. activation, % (no concentration beside the values). TRPML1-expressing cells, Ca2+ dye fluorescence, FDSS. Q9GZU1. 0.12% of 410,000 active; in the data active = activation above about 50%; inconclusive = mostly about 30% to 49%; note: 0% is about no effect
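In this qHTS format, compounds were pin-transferred onto Ca8-dye-loaded TRPML1-DL cells induced with Tet overnight, and intracellular Ca2+ fluorescence was recorded kinetically for 110 s after a 10 s baseline. A subsequent 4uM final 54-4 (EC80) addition followed by a second 110 s read served as the antagonist phase.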
An asterisk follows results filed as active; u = inconclusive; x = no result given; ! = not confirmed by another sample.

SMILES	TRHR enhancer	TSG101-PTAP inh	TRPML1 blocker	TRHR agonist	TRPML1 ag
Cc1cc2c(s1)c1cnn(Cc3cc(F)c(F)c(F)c3)c(=O)c1n2C	1	x	x	0	x
COc1cc(C(=O)NCC(=O)NCCN2C(=O)S/C(=C\c3ccccc3Cl)C2=O)cc(OC)c1OC	31*	-4%	1	0	-1
O=C(Nc1ccccc1Cl)c1ccccc1Oc1ccc(C(F)(F)F)cc1[N+](=O)[O-]	-2	-7%	-21	0	55*
C[n+]1ccc(C(c2c[nH]c3ccccc23)c2cc[n+](C)c3ccccc23)c2ccccc21	x	x	x	x	1
Cc1csc(C)[n+]1CCC1CCCCC1	x	x	x	x	-1
O=[N+]([O-])c1cccnc1N1CCN(c2ccc(F)cc2)CC1	37*	0%	-3	1	-2
COc1cc(F)c(S(=O)(=O)N2CCN(S(=O)(=O)c3ccc4c(c3)OCCO4)CC2)c(F)c1	2	x	x	2	x
COc1ccc(NC(=O)COc2ccccc2C(=O)Nc2ccccc2)cc1	x	x	x	x	-1
CC(C)(CCl)C(=O)Nc1ccc(OC(F)(F)F)cc1	-5	0%	16	0	-1
CCOC(=O)C(NCCc1ccccc1F)(NC(=O)CC)C(F)(F)F (configuration not stated)	34*	0%	0	-4	0
Cc1nc2scc(-c3cccs3)c2c(=O)[nH]1	-1	x	-10	0	0
COc1ccc(CCN2C(=O)c3[nH]nc(-c4ccccc4O)c3C2c2ccc(OC)c(OC)c2)cc1 (configuration not stated)	31*	x	3	0	3
COc1cc2nc(Cl)nc(NC(C)C)c2cc1OC	x	x	x	x	-1
C[n+]1ccc(/C=C/c2cc[n+](C)c3ccccc23)c2ccccc21	x	x	x	x	-1
Cc1ccc(N2CCN(S(=O)(=O)c3ccc(F)c(C)c3)CC2)c(C)c1	2	0%	-20	1	50*
O=C(N/N=C/c1ccc(Cl)cc1Cl)c1cccc(N2CCCC2=O)c1	30*	-4%	14	0	3
CC1(C)Cc2c(cnn2-c2cccc(F)c2)C(NC(=O)c2ccc[n+]([O-])c2)C1 (configuration not stated)	31*	x	6	0	0
CN1C(=O)CC(c2ccco2)Sc2ccccc21 (configuration not stated)	35*	-7%	-4	0	0
CN1CCN(C2CCCCC2NS(=O)(=O)c2ccc(Cl)cc2)CC1 (configuration not stated)	7	-1%	13	0	0
CN(C)c1ccc(/C=C2\CCc3cc(N)ccc32)cc1	x	x	x	x	-1
O=C(NNC(=S)NC(=O)c1cccnc1)c1ccccc1	-4	-6%	17	0	0
O=C(NCc1ccccc1Cl)c1ccc(CS(=O)(=O)c2ccccc2)o1	-5	-3%	11	2	3
COc1cc(/C=C/C(O)=C/C(=O)/C=C/c2ccc(O)cc2)ccc1O	3	u	-3	104*	25
CN(C)S(=O)(=O)c1ccc(N2CCCC2)c(C(=O)NCc2ccc(Cl)cc2)c1	-15	-5%	-1	-1	75*
Cc1ccc(S(=O)(=O)Oc2ccccc2-c2ccccc2)cc1	x	-6%	-24	x	100*
SMILES	TRHR enhancer	TSG101-PTAP inh	TRPML1 blocker	TRHR agonist	TRPML1 ag
CCOc1ccccc1NC(=O)Cn1c(=O)n(Cc2ccco2)c(=O)c2cccnc21	44*	x	-26	0	-1
COc1ccc(/C=C2\OC(=S)N(C)C2=O)cc1	-1	-4%	-1	0	0
CN1CCc2c(sc3c2C(=O)NC(c2ccc(OC(=O)c4ccc(C(C)(C)C)cc4)cc2)N3)C1 (configuration not stated)	9	x	-5	121*	u
O=C(c1cc(-c2ccc(O)cc2)on1)N1CCCCCC1	7	-2%	-52*	-2	3
COCCNC(=O)CN1C(=O)COc2ccc(S(=O)(=O)N3CCCC3)cc21	33*	x	18	0	1
Cc1ccc2oc(-c3ccc(C)c(NC(=O)COc4ccccc4C)c3)nc2c1	x	x	x	x	0
CN(C)c1ccc(/C=C/C(=O)c2c(O)c3ccccc3oc2=O)cc1	9	u	u	38*	0
Cc1cc(C(Br)(Br)Br)nc2ccccc12	x	x	x	x	-1
Cc1sc2ncn(CC(=O)NCCCC(=O)N3CCC(C)CC3)c(=O)c2c1C	-2	-3%	6	0	-1
COc1cc(OC)c(CN2CCC(Cc3ccccc3)CC2)cc1Br	3	3%	-6	2	1
O=C(Nc1ccccc1Oc1ccccc1)c1cc([N+](=O)[O-])ccc1Cl	41*	-3%	2	-1	2
Cc1ccccc1C(=O)Nc1ccccc1C(=O)N1CCC(C)CC1	1	60%	-12	-1	54*
Cc1ccc(NC(=O)c2cc3ccccc3oc2=N)cc1	15	1%	-25	5	1
O=C(NCCc1ccccc1)C1CCN(Cc2cc3ccccc3n2Cc2cccc(Cl)c2)CC1	31*	x	-8	0	2
CC(=O)c1cc(NC(=O)c2ccc(Cl)cc2)c(=O)oc1/C=C/N(C)C	-3	-7%	-8	39*	u
CSc1nnc(N2C(=O)C(O)=C(C(=O)c3ccco3)C2c2cccc(Cl)c2)s1 (configuration not stated)	0	-4%	-20	16	-1
COc1ccc(-c2nnc(SCC(=O)NC3CCCC3)nc2-c2ccc(OC)c(OC)c2)cc1OC	33*	x	-3	0	1
Cc1ccc(N=C(NO)c2cnccc2C(F)(F)F)c(C)c1	32*	0%	-4	0	0
C/C(=N/NC(=O)C1CCCN1C(=O)c1ccc([N+](=O)[O-])cc1)c1ccc(Br)cc1 (configuration not stated)	35*	2%	-8	1	-1
COC(=O)C1=C(C)N(Cc2ccccc2)C(=NCC2CC2)N[C@H]1c1ccc(Br)cc1	32*	x	x	5	x
Cc1nc([N+](=O)[O-])cn1CC(=O)c1ccc2c(c1)OCCCO2	x	x	x	x	0
COc1ccc(-c2cn[nH]c2C)cc1	31*	-7%	-7	-1	2
COC(=O)c1[nH]c2ccc(Cl)cc2c1NC(=O)CN1CCc2cc(OC)c(OC)cc2C1	-8	-3%	-15	0	-1

Source: PubChem BioAssay (National Center for Advancing Translational Sciences (NCATS))
